According to article PMC11006913:

The sequences below were run against NKX3-2 (Homo sapiens, UniProt P78367 192-278, P234S) (assay: PBM; 200 nM protein, PBS). Conditions: dsDNA, one strand shown.
NKX3-2, sequence (P78367 192-278 P234S): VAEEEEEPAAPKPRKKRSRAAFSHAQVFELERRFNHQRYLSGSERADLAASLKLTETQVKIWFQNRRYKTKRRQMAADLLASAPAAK

Sequence | binding signal
AACCAGCC | 10.4 upbm affinity estimate (log intensity, higher = more binding, comparable within an allelic series)
GGCCTCAC | 10.5 upbm affinity estimate (log intensity, higher = more binding, comparable within an allelic series)
AAGCCGCC | 10.7 upbm affinity estimate (log intensity, higher = more binding, comparable within an allelic series)
AGAAGAGG | 11.6 upbm affinity estimate (log intensity, higher = more binding, comparable within an allelic series)
GAGAGTAC | 12 upbm affinity estimate (log intensity, higher = more binding, comparable within an allelic series)

These sequences were tested against CRX (Homo sapiens, UniProt O43186 26-111, R41L) (assay: PBM; 200 nM protein, PBS). Conditions: dsDNA, one strand shown.
CRX, sequence (O43186 26-111 R41L): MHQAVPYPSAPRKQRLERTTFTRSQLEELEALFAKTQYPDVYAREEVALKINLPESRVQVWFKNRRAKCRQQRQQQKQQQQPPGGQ

Sequence | binding signal
ACTAAGAC | 10.1 upbm affinity estimate (log intensity, higher = more binding, comparable within an allelic series)
AGGCTTAG | 11.6 upbm affinity estimate (log intensity, higher = more binding, comparable within an allelic series)
ACTAAGCT | 11.4 upbm affinity estimate (log intensity, higher = more binding, comparable within an allelic series)
ATAAGCCG | 12.3 upbm affinity estimate (log intensity, higher = more binding, comparable within an allelic series)
CGGCTTAG | 11.9 upbm affinity estimate (log intensity, higher = more binding, comparable within an allelic series)
CCTAATAC | 10.6 upbm affinity estimate (log intensity, higher = more binding, comparable within an allelic series)
ACGCTTAA | 10.3 upbm affinity estimate (log intensity, higher = more binding, comparable within an allelic series)
GTATTAGA | 10.7 upbm affinity estimate (log intensity, higher = more binding, comparable within an allelic series)
GCTTAAGA | 11.1 upbm affinity estimate (log intensity, higher = more binding, comparable within an allelic series)
ATAATCTA | 12.4 upbm affinity estimate (log intensity, higher = more binding, comparable within an allelic series)
GTCTTAAC | 10.3 upbm affinity estimate (log intensity, higher = more binding, comparable within an allelic series)
CTAAGCCA | 10.7 upbm affinity estimate (log intensity, higher = more binding, comparable within an allelic series)
CTAATGCC | 10.1 upbm affinity estimate (log intensity, higher = more binding, comparable within an allelic series)
CTTAATAC | 11.3 upbm affinity estimate (log intensity, higher = more binding, comparable within an allelic series)
ACTAATAC | 10.7 upbm affinity estimate (log intensity, higher = more binding, comparable within an allelic series)
CCTAAGCC | 11.2 upbm affinity estimate (log intensity, higher = more binding, comparable within an allelic series)
CTTAAGAC | 10.7 upbm affinity estimate (log intensity, higher = more binding, comparable within an allelic series)
CTAAGCTC | 11.1 upbm affinity estimate (log intensity, higher = more binding, comparable within an allelic series)

Sequence | binding signal
CAGATTAC | 12.3 upbm affinity estimate (log intensity, higher = more binding, comparable within an allelic series)
TAAGACGA | 10.2 upbm affinity estimate (log intensity, higher = more binding, comparable within an allelic series)
AGCATTAA | 10.9 upbm affinity estimate (log intensity, higher = more binding, comparable within an allelic series)
AGTATTAA | 11 upbm affinity estimate (log intensity, higher = more binding, comparable within an allelic series)
CCGCTTAA | 10.9 upbm affinity estimate (log intensity, higher = more binding, comparable within an allelic series)
ATTAAGAC | 11 upbm affinity estimate (log intensity, higher = more binding, comparable within an allelic series)
CTTAATGC | 11 upbm affinity estimate (log intensity, higher = more binding, comparable within an allelic series)
CGTCTTAA | 10.7 upbm affinity estimate (log intensity, higher = more binding, comparable within an allelic series)
GCTAAGAC | 10.2 upbm affinity estimate (log intensity, higher = more binding, comparable within an allelic series)
CTAATACC | 11.2 upbm affinity estimate (log intensity, higher = more binding, comparable within an allelic series)
GGTGTTAA | 10.2 upbm affinity estimate (log intensity, higher = more binding, comparable within an allelic series)
ATCTTAAG | 10.8 upbm affinity estimate (log intensity, higher = more binding, comparable within an allelic series)
GCATTAGC | 10.5 upbm affinity estimate (log intensity, higher = more binding, comparable within an allelic series)
CTTTATCC | 10.7 upbm affinity estimate (log intensity, higher = more binding, comparable within an allelic series)
AGTATTAG | 10.8 upbm affinity estimate (log intensity, higher = more binding, comparable within an allelic series)
AGCTTAAG | 11.6 upbm affinity estimate (log intensity, higher = more binding, comparable within an allelic series)
ATTAAGCG | 10.8 upbm affinity estimate (log intensity, higher = more binding, comparable within an allelic series)
